Among the data in PubChem BioAssay AID1347131 (National Center for Advancing Translational Sciences (NCATS), 2019) are Potency values, retold here.

The whole screen tested about 410,000 compounds, of which about 2,000 (0.49%) were called active. Entries that show only a call come without a potency. Another 8% or so got no clear call; they are omitted. Calls come from the whole dose curve; tested in HEK293 reporter line. The sample as a whole holds a higher share of actives than the screen did.
Potency is the fitted concentration of half-maximal effect.

This experiment in a line: qHTS Assay for Foot and Mouth Disease Virus Antivirals: Primary Screen against the MLPCN compound library. Note: nearly all actives have a fitted effect of over 55% in size. Conditions: FMDV antiviral cell-based qHTS; series mostly up to 57.9 µM. In general terms: In qHTS, concentration-response curves come from the screen itself.
As for `COc1ccc(-c2nsc3c(N4CCCC4)ncnc23)cc1`, the Potency was 22.4 µM (active).
With `COc1ccc(NS(=O)(=O)c2ccc(-n3cccn3)cc2)cc1OC`, the Potency entry is “inactive”.
As to `COc1cc(OC)cc(C(=O)Nc2ccc3c(c2)CCCN3C(=O)c2cccs2)c1`, the Potency result is “inactive”.
The entry for `O=C(Nc1ccc(Cl)c(C(F)(F)F)c1)c1cc2nc(-c3ccc4c(c3)OCO4)cc(C(F)(F)F)n2n1` is “inactive”; for `COc1cccc(CNC(=O)c2cccc(S(=O)(=O)N3CCN(c4ccc(F)cc4)CC3)c2)c1` it is “inactive”.
For the molecule `COc1cccc(/C=N/NC(N)=S)c1OCc1cccc(Cl)c1`, the Potency was 22.4 µM (active).
Take `Cc1ccc(OCCSc2nc3ccc(NC(=O)c4ccc(F)cc4)cc3s2)cc1`: the Potency result was “inactive”.
The entry for `COC(=O)C1=C(c2ccc(-c3ccccc3)c(F)c2)C[C@@H]2CC[C@H]1N2C(=O)NC1CCCCC1` is “inactive”; for `Cc1cccc(C)c1NC(=O)c1cc(-c2ccccn2)nc2ccccc12` it is “inactive”; for `CCOC(=O)c1ccccc1NC(=O)CN1CCC(n2nnc3cc(C(F)(F)F)ccc32)CC1` it is “inactive”.
The entry for `Cc1ccc(NC(=O)c2cc3ccccc3oc2=O)cc1S(=O)(=O)N(C)C` is “inactive”.
In the case of `CCOc1cccc2cc(C(=O)NC(C)c3ccccc3)c(=N)oc12` (configuration not stated), the Potency result is “inactive”.
To `O=C(/C=C/Nc1ccccc1F)c1ccc(Br)cc1` belongs 12.6 µM (active); to `CC(C)Oc1ccc(CN2CCC2(C)C(=O)Nc2cccc(Oc3ccccc3)c2)cc1` (configuration not stated), “inactive”; to `CCCCCn1c(CCCNC(=O)c2cccc(C)c2)nc2ccccc21`, “inactive”.
To `Brc1ccc(-c2cn3ccccc3n2)cc1` belongs 11.2 µM (active); to `O=C(Nc1ccc(NC(=O)c2cc3ccccc3o2)cc1)c1ccc2c(c1)OCCO2`, “inactive”; to `Cc1cccc(C)c1-n1nnnc1C(c1ccnc2ccccc12)N(CCN(C)C)Cc1ccccc1` (configuration not stated), “inactive”.
As to `O=C(Nc1ccccc1)/C(=C/c1ccccc1)c1ccccc1`, the Potency entry was “inactive”.
To `CCOc1ccc2nc(NC(=O)c3ccccn3)sc2c1` belongs 12.6 µM (active); to `COc1ccc(-c2noc(C3CC(=O)N(c4cc(C)cc(C)c4)C3)n2)cc1` (configuration not stated), “inactive”; to `O=C1/C(=C\c2ccccc2)C[C@@]2(O)[C@H]3Cc4ccc(O)c5c4[C@@]2(CCN3CC2CC2)[C@H]1O5`, 10 µM (active).
The entry for `CCCCCCCCCCC[N+](C)(C)CC/C=C1/c2ccccc2Sc2ccc(Cl)cc21` is “inactive”; for `CCCNS(=O)(=O)c1cc(Br)cc2c1N(C(=O)CC)CC2` it is “inactive”; for `O=S(=O)(Nc1ccc2ccccc2n1)c1ccc2c(c1)CCO2` it is “inactive”.
